Shown is part of a subset that was picked to be rich in hits.
Tg IFNy HTS – inhibitors of Toxoplasma gondii growth with IFN-gamma | AID 1259416 | actives 3.8% (n = 69,000) | Toxoplasma gondii growth in IFN-gamma-treated host cells; active compounds read low | activity change, negative = inhibition, % (test concentration not listed); in the data active = activity change below about -70%, passing the limit was not always enough;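 note: host cells are HeLa cells infected with Toxoplasma gondii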
* = called active by the depositor.

SMILES	Tg IFNy HTS
CCn1cc(CN2CCN(Cc3cccc(F)c3)CC2)cn1	-7.9
Cn1nc(C2CCN(C(=O)N3CCCC3)CC2)n(Cc2ccccc2)c1=O	2.4
Cc1cccc(N(CC(=O)N(C)Cc2csc(C(C)C)n2)S(C)(=O)=O)c1	9.7
c1cnn(CC2(CNC3CCCNC3)CC2)c1 (stereo unspecified)	-29.1
CN(Cc1cc(-c2ccccc2)no1)Cc1ccnn1-c1ccccc1	1.2
CSc1cc(-c2ccc(Cl)cc2)[nH]c(=O)c1C#N	56.1
c1ccc(-c2cc3ncnc(N4CCSCC4)c3s2)cc1	-98.7*
O=C(O)c1ccc2nc3c(nc2c1)-c1cccc2cccc-3c12	-109.6*
Cc1nc(OCC(=O)Nc2cccc(C)c2C)c2ccccc2n1	-16.2
Cc1ccnc(C(=O)N2CCC3(CC2)CC(COCC2CC2)N(C)C3)c1 (stereo unspecified)	-1.8
CCc1nc(-c2ccccc2)n2ccn(CC#N)c(=O)c12	-43.8
C[C@@H]1CN([C@H](C)CO)C(=O)c2cc(C#Cc3ccccc3)cnc2O[C@@H]1CN(C)C(=O)c1ccccc1	17.0
CC(C)c1nccn1C(C)C(=O)N(C)Cc1nncn1C(C)C (stereo unspecified)	-4.3
Cc1ccc2[nH]cc(CCN3CC(C(=O)Nc4nnc(C(C)(C)C)s4)CC3=O)c2c1 (stereo unspecified)	134.3
COCCN1C(=O)N(C2Cc3ccccc3C2)C(=O)C12CCN(Cc1nccs1)CC2	-6.2
CC(=O)N[C@H]1C[C@@H](c2cnc(-c3ccccn3)nc2)O[C@@H](C2CCCCC2)C1	-9.9
CCC(C)N(Cc1ccncc1)Cc1ccc2cccc(O)c2n1 (stereo unspecified)	35.9
CN1C[C@@H]2CN(C(=O)C3CC3)C[C@@H]2c2ccccc21	36.9
Cc1ccc(C2c3[nH]c4ccccc4c3CCN2C(=O)C2CC2)cc1 (stereo unspecified)	145.9
O=C(Oc1ccc(Cl)c2cccnc12)c1cccnc1	-67.6
CCN1c2ccccc2-n2cccc2C12CCN(C(=O)Nc1ccccc1C(F)(F)F)CC2	185.0
COc1cccc(Cl)c1-c1cccc(-n2cnnc2)c1	0.1
FC(F)(F)c1cccc(OCCc2cc(C3CCCN3Cc3ccccn3)n[nH]2)c1 (stereo unspecified)	47.6
Cc1ccc(NC(=O)C(=O)NCCc2sc(-c3cccc(F)c3)nc2C)cc1Cl	-15.2
O=C(COc1ccc(F)cc1)N1CCC2(CC1)Nc1ccc(Cl)cc1-n1cccc12	-114.6*
SMILES	Tg IFNy HTS
CCc1ccccc1NC(=O)c1nnn(Cc2nc(-c3cccc(OC)c3OC)oc2C)c1C	-84.5*
O=c1[nH]c(CNC2CCCC2)nc2ccccc12	16.1
Cc1cccc2cc(CO)c(N3CCC(CO)(Cc4ccccc4)CC3)nc12	-77.3*
Cc1ccc(C)c(C(C)NC(=O)Cc2nc(-c3ccncc3)n[nH]2)c1 (stereo unspecified)	-3.4
CCN1CCCc2cc(CN(C3CCCC3)S(=O)(=O)c3ccc4[nH]c(=O)ccc4c3)ccc21	-86.5*
O=C(c1ccc2cccnc2c1O)N1CCCC(CCc2ccc(F)cc2)C1 (stereo unspecified)	-80.8*
CCOc1ccc(-c2nc(CSc3nc4ccccc4c(=O)[nH]3)c(C)o2)cc1	2.4
O=C(c1ccc(Br)cc1)N1CCc2c([nH]c3ccccc23)C1c1ccc(F)cc1 (stereo unspecified)	-94.1*
CCN(Cc1nccn1C)C(=O)c1ccc(-c2csc3ccccc23)nc1	2.6
Cc1ccc(S(=O)(=O)Nc2ccc3c(c2)C(=O)N([C@@H](C)CO)C[C@@H](C)[C@@H](CN(C)S(=O)(=O)c2cccs2)OCCCC[C@@H](C)O3)cc1	-99.3*
COc1cc2c(Oc3ccc(NC(=O)C4(C(=O)Nc5ccc(F)cc5)CC4)cc3F)ccnc2cc1OCCCN1CCOCC1	-68.4
Cc1nc(C)c(C(=O)N2CCc3c(nc(-c4cnccn4)[nH]c3=O)C2)s1	11.5
N#Cc1ccc(OCc2c(Cl)sc3ccc(Cl)cc23)cc1	-6.0
CC1(C)[C@@H](O)CC[C@]2(C)[C@H]3C(=O)C=C4[C@@H]5C[C@@](C)(C(=O)O)CC[C@]5(C)CC[C@@]4(C)[C@]3(C)CC[C@@H]12	9.6
COc1ccc(-c2nc(C)ncc2C)cc1Cl	1.4
Cc1c(Cl)cccc1NC(=O)Cn1c(=O)cc(C(=O)N2CCOCC2)c2ccccc21	9.2
CSc1nc(-c2cccs2)cc(C(F)(F)F)c1C#N	89.3
CCCNC(=O)N(C)C[C@@H]1Oc2cc(C#C[C@@H](C)O)ccc2S(=O)(=O)N([C@H](C)CO)C[C@@H]1C	51.2
C[C@]12C[C@H](O)[C@H]3[C@@H](CCC4=CC(=O)CC[C@@]43C)[C@@H]1CC[C@@H]2C(=O)CO	-13.3
COc1ccc(Cc2cnc(N)nc2N)cc1OC	-79.1*
O=S1(=O)CC=C(S(=O)(=O)N2CCCC3(CCNC3)C2)C1 (stereo unspecified)	6.1
